Measurements as given in PubChem BioAssay.
Activity calls are given as the source filed them.

Experiments:
[1] = target: Albumin (Bos taurus) (UniProt P02769); test: bovine serum albumin binders on microarray, profiling panel, artefact control for SMM control protein annotation, biochemical, small-molecule microarray, Alexa647 label, 635/667 nm fluorescence (AID 1118); conditions: BSA-A647 binding, fluorescence 635 nm, higher = more signal;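 note: score merges 667 nm emission intensity and signal-to-noise per printed compound spot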
[2] = small-molecule microarray binders of probe aXIP, primary screen, biochemical, NeuroSMM set, 635/667 nm fluorescence (AID 1119); conditions: higher = more signal, called active from +8 up or from −8 down;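 note: probe is the protein aXip251-270 applied at 1 µg/mL to compound-printed slides; binding of probe to printed compounds measured as 667 nm fluorescence plus signal to noise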
[3] = small-molecule binders of probe aNOTCH3, primary screen, biochemical, small-molecule microarray, 635/667 nm fluorescence (AID 1120); conditions: higher = more signal;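 note: probe is a biotin-tagged antibody raised against NOTCH3 rather than NOTCH3 protein; score merges spot fluorescence near 667 nm with spot signal to noise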
[4] = small-molecule binders of probe aNOTCH2, primary screen, biochemical, small-molecule microarray, 635/667 nm fluorescence (AID 1121); conditions: higher = more signal;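 note: score merges feature fluorescence read at 667 nm with its signal to noise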
[5] = target: Carbonic anhydrase 2 (Homo sapiens) (UniProt P00918); test: CAII small-molecule binders, profiling panel, biochemical, small-molecule microarray, Alexa647-labelled CAII (AID 1122); conditions: CAII-A647 binding fluorescence, higher = more signal
[6] = COS7 lysate on small-molecule microarray, probe aHis, 635 nm (AID 1123); conditions: COS7 cell lysate, fluorescence, higher = more signal;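 note: z-score combines 667nm fluorescence intensity with signal-to-noise per printed compound spot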
[7] = compound binding in COS7 lysate, probe aLAP1, primary screen, cell lysate, small-molecule microarray (AID 1124); conditions: probe aLAP1, fluorescence, higher = more signal;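 note: lysate comes from COS7 cells expressing LAP1 and is applied at 0.3 µg/mL; score merges spot fluorescence near 667 nm with signal-to-noise over triplicate slides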
[8] = test system: Sam68 (KHDRBS1); test: Sam68 small-molecule binders, primary screen, biochemical, small-molecule microarray, 635 nm fluorescence (AID 1125); conditions: small-molecule microarray binding, higher = more signal;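 note: score merges 667 nm channel intensity with signal to noise over triplicate slides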
[9] = test system: Chordin-like protein 2 (CHRDL2); test: CHRDL2 small-molecule binders, primary screen, biochemical, small-molecule microarray, 635 nm fluorescence (AID 1126); conditions: small-molecule microarray binding, fluorescence 635 nm; higher = more signal;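 note: printed compound slides probed with Chrdl2 protein at 4 µg/mL for 1 h at 4 C; score merges 667 nm emission intensity with signal to noise over three replicate slides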
[10] = target: Concanavalin-A (Canavalia ensiformis) (UniProt P02866); test: ConA small-molecule binders, primary screen, artefact control for SMM control protein annotation, biochemical, small-molecule microarray, Alexa647 label, 635 nm (AID 1127); conditions: ConA-A647 binding fluorescence, higher = more signal;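 note: z combines 667 nm emission intensity with signal-to-noise across three replicate slides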
[11] = anti-His antibody binders, primary screen, artefact control for SMM control protein annotation, biochemical, small-molecule microarray, 635 nm fluorescence (AID 1128); conditions: anti-His Alexa647 antibody binding, higher = more signal;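 note: score merges feature fluorescence with signal-to-noise for each printed compound spot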
[12] = test system: Human papillomavirus type 1a E7 protein (residues 1-88); test: HPV1a E7 small-molecule binders, primary screen, biochemical, small-molecule microarray, residues 1-88, 635 nm (AID 1129); conditions: small-molecule microarray binding, fluorescence 635 nm; higher = more signal
[13] = target: Focal adhesion kinase 1 (Homo sapiens) (UniProt Q05397); test: small-molecule microarray binders of FAK, primary screen, biochemical, 635/667 nm fluorescence, BSA, DTT (AID 1130); conditions: PTK2 binding, 635 nm fluorescence, higher = more signal;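 note: composite of spot emission at 667 nm and signal to noise over triplicate slides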
[14] = test system: Fibrinogen (Alexa647-labelled); test: fibrinogen binders on compound microarrays, profiling panel, artefact control for SMM control-protein annotation, biochemical, small-molecule microarray, 635/667 nm fluorescence (AID 1131); conditions: fibrinogen-A647 binding fluorescence, higher = more signal;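 note: z-score merges 667 nm fluorescence with per-spot signal-to-noise over triplicate slides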
[15] = target: Follistatin (Homo sapiens) (UniProt P19883); test: follistatin binders on small-molecule microarrays, primary screen, biochemical, small-molecule microarray, 635/667 nm fluorescence (AID 1132); conditions: FST binding, 635 nm fluorescence, higher = more signal
[16] = target: Fibroblast growth factor 2 (Homo sapiens) (UniProt P09038); test: FGF2 binders on small-molecule microarrays, primary screen, biochemical, small-molecule microarray, 635/667 nm fluorescence (AID 1133); conditions: small-molecule microarray binding, FGF2, fluorescence 635/667; higher = more signal
[17] = mitochondrial membrane potential change in A549 cells, profiling panel, cell-based, JC-1 fluorescence, basal, 24 h, 100 nL (AID 1138); conditions: higher = more signal;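 note: A549 lung adenocarcinoma cells under basal conditions with no added stimulus; test concentration not given here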
[18] = test system: Lefty1; test: Lefty1 binders on small-molecule microarrays, primary screen, biochemical, small-molecule microarray, 635/667 nm fluorescence (AID 1139); conditions: small-molecule microarray binding, fluorescence 635/667; higher = more signal
[19] = test system: wheat germ agglutinin (Triticum aestivum), Alexa647-labelled; test: wheat germ agglutinin binders on compound microarrays, profiling panel, artefact control for SMM control-protein annotation, biochemical, small-molecule microarray, 635/667 nm fluorescence (AID 1140); conditions: WGA-A647 binding, 635 nm fluorescence, higher = more signal;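 note: score merges 667 nm feature emission with signal to noise over triplicate slides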
[20] = target: Luciferin 4-monooxygenase (Photinus pyralis) (UniProt P08659); test: firefly luciferase enzyme inhibitors, primary screen, biochemical, luminescence, purified enzyme, 2006 set (AID 1141); conditions: SteadyGlo luminescence, 30 min, higher = more signal, called active from +8 up or from −8 down;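 note: cell-free assay with purified firefly luciferase at 100 ng per well in PBS; test concentration not given here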
Luciferin 4-monooxygenase (Photinus pyralis), sequence (P08659 whole entry, looked up): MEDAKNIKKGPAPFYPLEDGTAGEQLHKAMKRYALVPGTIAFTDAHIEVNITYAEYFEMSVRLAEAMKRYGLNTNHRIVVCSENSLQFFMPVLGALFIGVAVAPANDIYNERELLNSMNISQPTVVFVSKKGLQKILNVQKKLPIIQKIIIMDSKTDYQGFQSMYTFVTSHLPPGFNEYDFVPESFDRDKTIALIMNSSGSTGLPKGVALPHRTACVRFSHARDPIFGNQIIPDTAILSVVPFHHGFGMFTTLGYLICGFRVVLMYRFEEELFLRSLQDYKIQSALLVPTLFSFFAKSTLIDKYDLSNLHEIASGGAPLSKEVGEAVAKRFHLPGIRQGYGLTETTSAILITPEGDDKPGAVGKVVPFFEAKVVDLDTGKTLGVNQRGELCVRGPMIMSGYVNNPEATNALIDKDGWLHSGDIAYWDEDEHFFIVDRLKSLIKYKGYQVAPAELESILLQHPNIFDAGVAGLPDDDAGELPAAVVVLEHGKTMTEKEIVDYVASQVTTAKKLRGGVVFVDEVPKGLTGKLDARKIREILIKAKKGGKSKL

Follistatin (Homo sapiens), sequence (P19883 whole entry, looked up): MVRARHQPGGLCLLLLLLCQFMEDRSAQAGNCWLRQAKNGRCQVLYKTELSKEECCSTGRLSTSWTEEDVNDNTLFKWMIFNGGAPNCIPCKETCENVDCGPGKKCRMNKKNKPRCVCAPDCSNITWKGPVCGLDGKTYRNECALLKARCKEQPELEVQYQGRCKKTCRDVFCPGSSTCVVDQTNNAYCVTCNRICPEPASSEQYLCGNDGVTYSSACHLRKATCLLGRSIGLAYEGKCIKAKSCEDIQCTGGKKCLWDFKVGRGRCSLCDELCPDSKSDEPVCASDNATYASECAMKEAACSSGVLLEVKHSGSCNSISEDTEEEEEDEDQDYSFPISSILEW
Concanavalin-A (Canavalia ensiformis), sequence (P02866 whole entry, looked up): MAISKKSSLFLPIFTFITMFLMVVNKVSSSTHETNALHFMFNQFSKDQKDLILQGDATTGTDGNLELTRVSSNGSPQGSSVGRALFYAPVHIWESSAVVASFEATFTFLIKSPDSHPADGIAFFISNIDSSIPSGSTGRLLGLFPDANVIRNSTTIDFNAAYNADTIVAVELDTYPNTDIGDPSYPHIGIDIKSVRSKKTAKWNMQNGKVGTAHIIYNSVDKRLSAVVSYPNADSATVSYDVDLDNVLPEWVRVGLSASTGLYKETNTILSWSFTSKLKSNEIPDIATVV
Focal adhesion kinase 1 (Homo sapiens), sequence (Q05397 whole entry, looked up): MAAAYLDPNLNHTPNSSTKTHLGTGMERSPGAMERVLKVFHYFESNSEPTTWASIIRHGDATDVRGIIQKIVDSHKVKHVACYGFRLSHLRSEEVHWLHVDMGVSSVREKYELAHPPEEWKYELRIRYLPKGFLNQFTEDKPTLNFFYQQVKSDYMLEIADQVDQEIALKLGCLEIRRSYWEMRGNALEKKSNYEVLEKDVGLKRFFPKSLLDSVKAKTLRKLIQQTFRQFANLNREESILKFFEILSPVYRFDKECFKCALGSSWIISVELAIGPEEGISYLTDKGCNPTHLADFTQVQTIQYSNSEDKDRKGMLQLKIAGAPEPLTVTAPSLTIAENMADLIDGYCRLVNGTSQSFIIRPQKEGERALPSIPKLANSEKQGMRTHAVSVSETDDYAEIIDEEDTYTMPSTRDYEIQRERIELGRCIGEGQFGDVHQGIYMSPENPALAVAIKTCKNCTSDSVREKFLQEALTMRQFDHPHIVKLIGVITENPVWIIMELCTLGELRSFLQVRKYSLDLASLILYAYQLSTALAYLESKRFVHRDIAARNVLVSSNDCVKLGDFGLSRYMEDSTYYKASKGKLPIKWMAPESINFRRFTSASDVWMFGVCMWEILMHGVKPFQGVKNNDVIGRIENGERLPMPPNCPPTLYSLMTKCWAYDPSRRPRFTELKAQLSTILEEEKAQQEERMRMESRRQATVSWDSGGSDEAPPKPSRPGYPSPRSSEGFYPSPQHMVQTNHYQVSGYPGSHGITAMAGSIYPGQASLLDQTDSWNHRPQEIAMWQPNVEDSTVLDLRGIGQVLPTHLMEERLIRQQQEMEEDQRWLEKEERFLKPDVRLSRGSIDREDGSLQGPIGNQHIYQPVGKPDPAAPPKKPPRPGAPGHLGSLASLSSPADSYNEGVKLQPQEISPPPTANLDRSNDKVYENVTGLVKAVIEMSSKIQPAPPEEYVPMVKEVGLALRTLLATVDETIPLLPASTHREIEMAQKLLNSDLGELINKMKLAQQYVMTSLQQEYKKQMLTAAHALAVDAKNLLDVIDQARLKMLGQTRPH
Albumin (Bos taurus), sequence (P02769 whole entry, looked up): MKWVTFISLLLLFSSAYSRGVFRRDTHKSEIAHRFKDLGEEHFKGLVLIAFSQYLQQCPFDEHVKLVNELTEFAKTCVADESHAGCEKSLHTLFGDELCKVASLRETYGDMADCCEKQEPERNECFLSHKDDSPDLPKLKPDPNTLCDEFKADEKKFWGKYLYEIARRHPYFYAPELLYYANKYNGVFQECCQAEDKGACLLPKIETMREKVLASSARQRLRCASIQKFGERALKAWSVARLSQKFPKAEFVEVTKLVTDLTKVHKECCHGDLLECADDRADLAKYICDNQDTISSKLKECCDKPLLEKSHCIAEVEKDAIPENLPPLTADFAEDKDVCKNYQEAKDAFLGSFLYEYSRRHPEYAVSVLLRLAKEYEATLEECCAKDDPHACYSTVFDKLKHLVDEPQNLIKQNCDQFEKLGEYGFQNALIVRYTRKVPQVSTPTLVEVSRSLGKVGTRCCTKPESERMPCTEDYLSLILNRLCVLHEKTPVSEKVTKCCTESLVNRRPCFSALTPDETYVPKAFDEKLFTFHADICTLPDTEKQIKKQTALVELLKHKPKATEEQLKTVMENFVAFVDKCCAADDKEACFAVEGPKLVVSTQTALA
Fibroblast growth factor 2 (Homo sapiens), sequence (P09038 whole entry, looked up): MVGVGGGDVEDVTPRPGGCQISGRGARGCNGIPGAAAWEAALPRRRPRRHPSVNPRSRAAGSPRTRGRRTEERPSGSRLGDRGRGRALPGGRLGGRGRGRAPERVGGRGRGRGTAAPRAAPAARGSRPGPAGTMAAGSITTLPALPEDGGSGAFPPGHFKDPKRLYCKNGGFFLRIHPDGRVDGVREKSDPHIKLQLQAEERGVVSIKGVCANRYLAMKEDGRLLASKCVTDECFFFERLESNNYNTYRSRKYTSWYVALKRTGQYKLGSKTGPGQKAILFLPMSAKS

SMILES | composite z-score [1] | composite Z-score [2] | composite z-score [3] | composite z-score [4] | composite z-score [5] | composite z-score [6] | composite z-score [7] | composite z-score [8] | composite z-score [9] | composite z-score [10] | composite z-score [11] | composite z-score [12] | composite z-score [13] | composite z-score [14] | composite z-score [15] | composite z-score [16] | z-score [17] | composite z-score [18] | composite z-score [19] | z-score [20]
NCCCCCCNC(=O)[C@@H]1C[C@@H]2C(=O)N3CCC[C@H]3C(=O)N2[C@@H]1c1ccc(O)cc1 | 0.654 | -0.259 (inactive) | -0.0647 | -0.182 | 0.291 | 1.32 | 0.81 | 1.25 | 0.417 | 1.15 | 0.508 | 1.18 | 0.439 | 0.578 | 1.41 | 1.29 | 0.37 | 1.25 | 0.636 | -0.284 (inactive)
NC(=O)NCC#Cc1ccc2c(c1)[C@]1(C(=O)N2)[C@H](C(=O)O)[C@H]2C(=O)O[C@H](c3ccccc3)[C@H](c3ccccc3)N2[C@@H]1c1ccccc1OCCO | 0.501 | 0.434 (inactive) | 0.199 | 0.0505 | 0.372 | 0.329 | -0.0878 | 0.685 | 0.915 | 1.11 | 1.18 | 0.866 | 0.129 | 0.809 | 1.03 | 0.836 | 0.246 | 1.2 | 1.16 | -4.72 (inactive)
CC(=O)n1cc(C(O)C2C=CC3C(=O)N(Cc4ccccc4)C(=O)C3N2n2cnnc2)c2ccccc21 (stereo not given) | 0.136 | -0.213 (inactive) | 0.0576 | -0.0304 | 0.444 | 0.983 | 0.281 | -0.0572 | -0.243 | 0.458 | 0.483 | 0.0022 | 0.418 | 0.948 | 0.0251 | -0.465 | -0.463 | 0.204 | 0.505 | 0.702 (inactive)
COC(=O)[C@@]1(Cc2ccc(F)cc2)[C@H]2c3cc(C(=O)N4CCCC4)n(CCF)c3C[C@H]2CN1C(=O)c1ccccc1 | 1.09 | 0.803 (inactive) | 1.82 | 0.948 | 0.811 | 3.46 | 0.829 | 0.37 | 0.294 | 0.857 | 2.82 | 1.2 | 1.67 | 0.642 | 0.088 | -0.299 | 0.0101 | -0.427 | 1.4 | 0.125 (inactive)
CC(C)C(O)C1C=CC2C(=O)N(C)C(=O)C2N1Nc1ccccc1 (stereo not given) | 1.04 | 0.469 (inactive) | 0.585 | 0.45 | 0.812 | 1.86 | 1.01 | 1.12 | 0.164 | 0.871 | 0.932 | 1.14 | 0.746 | 0.78 | 0.828 | 0.0704 | -0.219 | -0.241 | 1.23 | -0.968 (inactive)
Cc1ccc(S[C@]2(C(=O)NC(C)C)CC(=O)N(C3Cc4ccccc4C3)[C@@H]2c2ccc(CO)cc2I)cc1 | -0.25 | 0.0777 (inactive) | -0.641 | -0.359 | 0.825 | 3.04 | 0.387 | 0.318 | 0.02 | -0.181 | -0.641 | -0.597 | -0.602 | -0.779 | -0.172 | 0.188 | 1.37 | -2.2 | -0.412 | 0.507 (inactive)
COCCOC(=O)N1C(=O)[C@@]2(c3cc(C#Cc4ccc(OC)cc4)ccc31)[C@H](C(=O)N1CCCCCCC1)[C@H]1C(=O)O[C@H](c3ccccc3)[C@H](c3ccccc3)N1[C@@H]2c1ccc(O)cc1 | -0.617 | 0.527 (inactive) | 0.807 | 0.0137 | 0.168 | 0.234 | 0.421 | 1.15 | 0.643 | 0.692 | -0.0844 | 1.12 | 0.277 | 0.205 | 1.38 | 0.541 | -1.42 | 1.04 | 0.351 | -0.0524 (inactive)
COc1c(C)cc(-c2cc3c(c(Cc4ccccc4)n2)[Si](C(C)C)(C(C)C)OC3)cc1C | 0.0401 | -0.014 (inactive) | -0.0881 | -0.0907 | -0.143 | 0.0246 | -0.269 | 0.0189 | 0.198 | 0.0652 | 0.0134 | -0.006 | 0.212 | 0.0295 | 0.308 | 0.0273 | 0.0666 | 0.708 | -0.063 | 0.674 (inactive)
O=C1O[C@@H](c2ccccc2)[C@@H](c2ccccc2)N2[C@@H](c3ccc(O)cc3)[C@]3(C(=O)Nc4ccc(C#CCCO)cc43)[C@@H](C(=O)NC[C@H](O)c3ccccc3)[C@H]12 | 0.273 | 1.62 (inactive) | -0.158 | -0.167 | 0.724 | -0.112 | 0.102 | 0.249 | -1.39 | -0.101 | 0.206 | -0.386 | -0.141 | -1.38 | -0.162 | -1.11 | -1.57 | 0.0328 | 1.12 | 0.411 (inactive)
COc1ccc(NN2C(C(O)c3ccccn3)C=CC3C(=O)N(C4CCCCC4)C(=O)C32)cc1 (stereo not given) | 0.907 | 0.0797 (inactive) | 0.263 | 0.0117 | 0.7 | 2.24 | 0.969 | 1.3 | -0.203 | 1.14 | 0.914 | 1.22 | 0.342 | 0.955 | 0.888 | 0.421 | 0.717 | -0.223 | 0.836 | -2.74 (inactive)
C=C(CCCC)/C(=C/C[C@@H](OC(C)=O)c1ccc(CO)o1)c1cc(C(=O)OC)ccc1OC | 0.557 | 0.378 (inactive) | -0.0195 | -0.0741 | 0.57 | 0.69 | 0.557 | 1.29 | 0.182 | 0.851 | 0.746 | 0.961 | 0.506 | 0.715 | 1.33 | 1.17 | 0.522 | 1.22 | 0.454 | -2.87 (inactive)
